Reference: PubChem BioAssay AID1159580 (chemical genetic matrix, 2015)
Among all 5,500 compounds or so, about 2,000 (36%) were called active. Another 18% or so got no clear call; they are omitted. Cut-off read from the data, not from the text of the source: active = normalized growth mostly below about 0.91 (no sharp cut-off); inconclusive = no clear call, values can overlap the other calls; inactive = mostly above about 0.92. The list shows a part of the results.

Experiment: chemical genetic growth profiling, strain panel (AID 1159580);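 note: tested at 20 µM; growth read once vehicle control cultures reached saturation at 30 °C; 1 = growth at the plate median or of vehicle wells; lower values mean less growth of the strain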
Conditions: S. cerevisiae deletion strains, growth OD

Measured: normalized growth

COc1ccc2c(c1)OCC(Cc1ccc(O)c(OC)c1)C2=O (stereo not given)
inactive: locus YAL021C, strain ccr4, stronger effect = lower value 0.982 | locus YAL026C, strain drs2, stronger effect = lower value 0.982 | locus YAL030W, strain snc1, stronger effect = lower value 0.968 | locus YBL061C, strain skt5, stronger effect = lower value 0.978 | locus YBR009C, strain hhf1, stronger effect = lower value 0.972 | locus YBR023C, strain chs3, stronger effect = lower value 0.97 | locus YBR171W, strain sec66, stronger effect = lower value 0.969 | locus YBR231C, strain swc5, stronger effect = lower value 0.971 | locus YBR279W, strain paf1, stronger effect = lower value 0.982 | locus YCL011C, strain gbp2, stronger effect = lower value 0.953 | locus YCL016C, strain dcc1, stronger effect = lower value 0.97 | locus YCL061C, strain MRC1, stronger effect = lower value 0.971 | locus YCL069W, strain vba3, stronger effect = lower value 0.979 | locus YCR088W, strain abp1, stronger effect = lower value 0.965 | locus YDL005C, strain med2, stronger effect = lower value 0.965 | locus YDL040C, strain nat1, stronger effect = lower value 0.972 | locus YDR001C, strain nth1, stronger effect = lower value 0.967 | locus YDR069C, strain doa4, stronger effect = lower value 0.963 | locus YDR137W, strain rgp1, stronger effect = lower value 0.922 | locus YDR159W, strain sac3, stronger effect = lower value 0.957 | locus YDR195W, strain ref2 0.958 | locus YDR297W, strain sur2, stronger effect = lower value 0.98 | locus YDR334W, strain swr1, stronger effect = lower value 0.949 | locus YDR335W, strain msn5, stronger effect = lower value 0.985 | locus YDR392W, strain spt3, stronger effect = lower value 0.882 | locus YEL003W, strain gim4, stronger effect = lower value 0.98 | locus YEL037C, strain rad23, stronger effect = lower value 0.97 | locus YEL061C, strain CIN8 (second series), stronger effect = lower value 0.977 | locus YER015W, strain faa2, stronger effect = lower value 0.974 | locus YER016W, strain bim1, stronger effect = lower value 0.969 | locus YER111C, strain swi4, stronger effect = lower value 0.999 | locus YER155C, strain BEM2 (second series), stronger effect = lower value 0.974 | locus YFR010W, strain ubp6, stronger effect = lower value 0.949 | locus YGL167C, strain pmr1, stronger effect = lower value 0.974 | locus YGL173C, strain kem1, stronger effect = lower value 0.973 | locus YGL227W, strain vid30, stronger effect = lower value 0.979 | locus YGL240W, strain doc1, stronger effect = lower value 0.96 | locus YGL253W, strain hxk2, stronger effect = lower value 0.974 | locus YHR013C, strain ard1, stronger effect = lower value 1 | locus YHR027C, strain rpn1, stronger effect = lower value 0.963 | locus YHR030C, strain SLT2, stronger effect = lower value 1.03 | locus YHR079C, strain IRE1, stronger effect = lower value 1.03 | locus YHR142W, strain chs7, stronger effect = lower value 0.943 | locus YJL092W, strain hpr5, stronger effect = lower value 0.932 | locus YJL095W, strain BCK1 (second series), stronger effect = lower value 0.98 | locus YJL095W, strain BCK1, stronger effect = lower value 1.05 | locus YJL115W, strain asf1, stronger effect = lower value 0.951 | locus YJL129C, strain trk1, stronger effect = lower value 0.943 | locus YJL154C, strain vps35, stronger effect = lower value 0.973 | locus YJL164C, strain tpk1, stronger effect = lower value 0.968 | locus YJL166W, strain qcr8, stronger effect = lower value 0.991 | locus YJL187C, strain SWE1, stronger effect = lower value 0.998 | locus YJR066W, strain TOR1, stronger effect = lower value 0.966 | locus YKL160W, strain elf1, stronger effect = lower value 0.985 | locus YKR026C, strain gcn3, stronger effect = lower value 0.967 | locus YKR091W, strain srl3, stronger effect = lower value 0.965 | locus YLL001W, strain dnm1, stronger effect = lower value 0.954 | locus YLL026W, stronger effect = lower value 0.975 | locus YLL041C, strain sdh2, stronger effect = lower value 0.966 | locus YLR027C, strain aat2, stronger effect = lower value 0.964 | locus YLR113W, strain HOG1, stronger effect = lower value 0.979 | locus YLR221C, strain rsa3, stronger effect = lower value 0.982 | locus YLR258W, strain gsy2, stronger effect = lower value 0.961 | locus YLR262C, strain YPT6 (second series), stronger effect = lower value 0.949 | locus YLR320W, strain mms22, stronger effect = lower value 0.983 | locus YLR342W, strain FKS1, stronger effect = lower value 0.979 | locus YLR357W, strain rsc2, stronger effect = lower value 0.965 | locus YLR370C, strain arc18, stronger effect = lower value 0.948 | locus YLR384C, strain iki3, stronger effect = lower value 0.981 | locus YML120C, strain ndi1, stronger effect = lower value 0.971 | locus YMR058W, strain fet3, stronger effect = lower value 0.964 | locus YMR125W, strain sto1, stronger effect = lower value 0.948 | locus YMR129W, stronger effect = lower value 0.974 | locus YMR205C, strain PFK2, stronger effect = lower value 0.974 | locus YMR231W, strain pep5, stronger effect = lower value 0.99 | locus YNL071W, strain lat1, stronger effect = lower value 0.986 | locus YNL183C, strain NPR1, stronger effect = lower value 0.964 | locus YNL209W, strain ssb2, stronger effect = lower value 0.988 | locus YNL248C, strain rpa49, stronger effect = lower value 0.971 | locus YNL322C, strain KRE1 (second series), stronger effect = lower value 0.977 | locus YNR049C, strain mso1, stronger effect = lower value 0.965 | locus YOR001W, strain rrp6, stronger effect = lower value 0.982 | locus YOR070C, strain gyp1, stronger effect = lower value 0.993 | locus YOR080W, strain dia2, stronger effect = lower value 0.97 | locus YOR083W, strain WHI5, stronger effect = lower value 0.971 | locus YOR106W, strain vam3, stronger effect = lower value 0.952 | locus YOR231W, strain MKK1, stronger effect = lower value 1.06 | locus YOR265W, strain rbl2, stronger effect = lower value 0.975 | locus YOR270C, strain vph1, stronger effect = lower value 0.951 | locus YOR290C, strain snf2, stronger effect = lower value 0.965 | locus YPL051W, strain arl3, stronger effect = lower value 0.983 | locus YPL078C, strain atp4, stronger effect = lower value 0.978 | locus YPL106C, strain sse1, stronger effect = lower value 0.914 | locus YPL240C, strain hsp82, stronger effect = lower value 0.957 | locus YPL256C, strain CLN2, stronger effect = lower value 1.03
